Reference: PubChem BioAssay (Tox21)
Where “and” joins values, the source holds several entries; their conditions need not be identical. Identical values can stand only once. Inconclusive results are not listed. Entries that show only a call come without a potency. Some structures have more than one record in an assay (separate samples or runs), and their calls can disagree. Calls of active or inactive are those of the source. Unless noted, calls come from the whole dose curve; as a rule, active = well fitted curve in the direction sought with a large enough effect in the repeat runs; inconclusive = weak or mixed curves; inactive = no such curve, though single readings can be large; an effect the other way counts as inactive or inconclusive.

What was measured:
[1] = qHTS assay to identify small molecule antagonists of the glucocorticoid receptor (GR) signaling pathway - cell viability counter screen (AID 720693); note: nearly all actives have a fitted effect of over 55% in size
[2] = qHTS assay for identifying genotoxic compounds that show differential cytotoxicity against isogenic chicken DT40 cell lines with known DNA damage response pathways - wild type cell line (AID 743012); note: nearly all actives have a fitted effect of over 60% in size; note: potency is the fitted concentration of half-maximal effect
Outline: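 Using parental DT40 (300 cells/well), compounds delivered in DMSO incubate 40 h at 37 C/5% CO2. CellTiter-Glo reagent then stands 30 min at room temperature, and luminescence gives cell viability.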

[3] = qHTS assay for identifying genotoxic compounds that show differential cytotoxicity against isogenic chicken DT40 cell lines with known DNA damage response pathways - Rev3 mutant cell line (AID 743014); note: nearly all actives have a fitted effect of over 55% in size; note: potency is the fitted concentration of half-maximal effect
[4] = qHTS assay for identifying genotoxic compounds that show differential cytotoxicity against isogenic chicken DT40 cell lines with known DNA damage response pathways - Rad54/Ku70 mutant cell line (AID 743015); note: nearly all actives have a fitted effect of over 60% in size; note: potency is the fitted concentration of half-maximal effect
[5] = qHTS assay to identify small molecule antagonists of the androgen receptor (AR) signaling pathway using the MDA cell line - cell viability counter screen (AID 743041; note: nearly all actives have a fitted effect of over 45% in size; note: potency is the fitted concentration of half-maximal effect)
Outline: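 Same-well cytotoxicity was assessed by CellTiter-Fluor in MDA-kb2 AR-luc cells after 16 h of compound treatment under R1881 agonism.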

[6] = qHTS assay to identify small molecule antagonists of the thyroid receptor (TR) signaling pathway - cell viability counter screen (AID 743064); note: nearly all actives have a fitted effect of over 50% in size; note: potency is the fitted concentration of half-maximal effect
Outline: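 Counter screen for cytotoxicity: compound plus T3 (1 nM final) on GH3.TRE-Luc cells, 23.5 h at 37 °C, then fluorescence viability readout with CellTiter-Fluor.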

[7] = qHTS assay to identify small molecule antagonists of the androgen receptor (AR) signaling pathway - cell viability counter screen (AID 743033; note: nearly all actives have a fitted effect of over 45% in size)
[8] = target: Androgen receptor (Homo sapiens) (UniProt P10275); assay: qHTS assay to identify small molecule antagonists of the androgen receptor (AR) signaling pathway (AID 743035; active = well fitted inhibition curve with a large enough effect in the signal ratio in the repeat runs, not every such curve was filed as active; the % refers to the signal ratio)
Androgen receptor (Homo sapiens), sequence (P10275 whole entry, looked up): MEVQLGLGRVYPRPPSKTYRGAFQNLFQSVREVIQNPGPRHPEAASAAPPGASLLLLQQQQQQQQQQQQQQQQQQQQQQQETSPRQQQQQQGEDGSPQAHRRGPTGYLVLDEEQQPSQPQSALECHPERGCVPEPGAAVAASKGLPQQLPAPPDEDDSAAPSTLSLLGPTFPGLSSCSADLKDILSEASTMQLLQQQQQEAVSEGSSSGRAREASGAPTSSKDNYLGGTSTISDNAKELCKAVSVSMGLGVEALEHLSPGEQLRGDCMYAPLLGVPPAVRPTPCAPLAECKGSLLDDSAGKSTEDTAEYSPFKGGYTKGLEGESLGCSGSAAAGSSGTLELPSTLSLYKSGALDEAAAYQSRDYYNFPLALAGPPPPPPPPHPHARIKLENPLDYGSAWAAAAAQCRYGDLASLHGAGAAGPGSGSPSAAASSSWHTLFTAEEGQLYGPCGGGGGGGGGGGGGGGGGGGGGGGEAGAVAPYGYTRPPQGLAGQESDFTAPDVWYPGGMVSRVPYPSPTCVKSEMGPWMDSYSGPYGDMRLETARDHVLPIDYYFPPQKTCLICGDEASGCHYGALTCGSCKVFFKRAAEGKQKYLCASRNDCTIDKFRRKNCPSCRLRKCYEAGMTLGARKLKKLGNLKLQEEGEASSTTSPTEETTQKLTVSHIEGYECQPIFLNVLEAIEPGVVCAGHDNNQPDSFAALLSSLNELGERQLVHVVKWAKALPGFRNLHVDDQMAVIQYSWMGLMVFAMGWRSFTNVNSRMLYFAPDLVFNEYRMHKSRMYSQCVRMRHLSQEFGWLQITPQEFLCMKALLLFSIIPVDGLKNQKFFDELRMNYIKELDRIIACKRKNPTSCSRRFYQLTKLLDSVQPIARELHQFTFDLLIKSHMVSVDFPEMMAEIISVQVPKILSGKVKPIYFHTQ
Outline: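 Using qHTS, AR-UAS-bla GripTite HEK293 cells received compound, then R1881, and were cultured 16 h at 37C/5% CO2 before a 2 h room-temperature LiveBLAzer B/G FRET substrate step and fluorescence measurement.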

[9] = target: Androgen receptor (Homo sapiens) (UniProt P10275); assay: qHTS assay to identify small molecule agonists of the androgen receptor (AR) signaling pathway (AID 743036; active = well fitted activation curve with a large enough effect in the signal ratio in the repeat runs, with a control signal flat, not every such curve was filed as active; the % refers to the signal ratio; note: potency is the fitted concentration of half-maximal effect)
Outline: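 In this Tox21 qHTS, 2,000 HEK293 AR-bla cells per well were incubated with compounds for 16 h at 37C and 5% CO2. Fluorescence intensity was recorded 2 h after adding LiveBLAzer B/G FRET substrate at room temperature.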

[10] = target: Androgen receptor (Homo sapiens) (UniProt P10275); assay: qHTS assay to identify small molecule antagonists of the androgen receptor (AR) signaling pathway using the MDA cell line (AID 743042; note: nearly all actives have a fitted effect of over 55% in size)
Outline: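 MDA-kb2 breast carcinoma cells carrying MMTV-luciferase (AR/GR responsive) were co-treated with compounds and the agonist R1881 for 16 h at 37C. Inhibition read as ONE-Glo luminescence; CellTiter-Fluor fluorescence measured in parallel for cytotoxicity.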

Structure (SMILES) | outcome [1] | Potency [2] | Potency [3] | Potency [4] | Potency [5] | Potency [6] | outcome [7] | outcome [8] | Potency [9] | outcome [10]
O=c1[nH]cnc2[nH]ncc12 | inactive | inactive | inactive | inactive | inactive | inactive | – | – | – | –
CCO[Si](CCC#N)(OCC)OCC | inactive | inactive | inactive | inactive | inactive | inactive | – | – | – | –
C=CCCCCCCCCC(=O)O | inactive | inactive | inactive | inactive | inactive | inactive | – | – | – | –
CN1C(=O)CC[C@H]1c1cccnc1 | inactive | inactive | inactive | inactive | inactive | inactive | – | – | – | –
O=S(=O)(O)c1ccccc1 | inactive | inactive | inactive | inactive | inactive | inactive | – | – | – | –
O=C(O)c1ccc(S(=O)(=O)N(Cl)Cl)cc1 | inactive | inactive | 43.5 µM (active) | inactive and 24.5 µM (active) | inactive | inactive | inactive | – | – | –
CCCOC(=O)c1ccccc1 | inactive | inactive | inactive | inactive | inactive | inactive | – | – | – | –
O=S(=O)(O)c1ccc(N=Nc2c(O)ccc3cc(S(=O)(=O)O)ccc23)cc1 | inactive | inactive | inactive | inactive | 30.8 µM (active) and 27.3 µM (active) | 30.8 µM (active) and 27.3 µM (active) | – | – | – | –
Cc1ccc([N+](=O)[O-])cc1S(=O)(=O)O | inactive | inactive | inactive | inactive | inactive | inactive | – | inactive | inactive | inactive
CC(C)(C#N)c1cc(Cn2cncn2)cc(C(C)(C)C#N)c1 | inactive | inactive | inactive | inactive | inactive | – | – | – | – | –
CN/C(=C\[N+](=O)[O-])NCCSCc1csc(CN(C)C)n1 | inactive | inactive | inactive | inactive | inactive | inactive | – | inactive | inactive | inactive
COc1cc(OC)c(C(=O)CCCN2CCCC2)c(OC)c1 | inactive | inactive | inactive and 21.7 µM (active) | inactive | inactive | inactive | – | inactive | inactive | inactive
C[C@]12CCC(=O)C=C1CC[C@@H]1[C@@H]2[C@@H](O)C[C@@]2(C)[C@H]1CC[C@]2(O)C(=O)CO | inactive | inactive | inactive | inactive | inactive | inactive | – | inactive | 21.3 nM (active) and 27.8 nM (active) | inactive
NCCCCCCN | inactive | inactive | inactive | inactive | inactive | inactive | – | – | – | –
CC(C)c1cccc(C(C)C)c1 | inactive | inactive | inactive | inactive | inactive | inactive | – | – | – | –
CC(C)(Oc1ccc(CCNC(=O)c2ccc(Cl)cc2)cc1)C(=O)O | inactive | inactive | inactive | inactive | inactive | inactive | – | – | – | –
CC(=O)OCc1ccco1 | inactive | – | 27.3 µM (active) | inactive | inactive | inactive | inactive | – | – | –
CC(O)CC(C)(C)O (stereo not given) | inactive | inactive | inactive | inactive | inactive | inactive | – | – | – | –
CC(CCO)CC(C)(C)C (stereo not given) | – | inactive | inactive | inactive | inactive | inactive | inactive | inactive | inactive | inactive
COCCCN | inactive | inactive | inactive | inactive | inactive | inactive | – | – | – | –
COc1ccc(OC)cc1 | inactive | inactive | inactive | inactive | inactive | inactive | – | – | – | –
CC(=O)CC(C)(C)O | inactive | inactive | inactive | inactive | inactive | inactive | – | inactive | inactive | inactive
CCCCCCO | inactive | inactive | inactive | inactive | inactive | inactive | – | – | – | –
Nc1ccc(Cl)c(N)c1 | – | inactive | inactive | – | inactive | inactive | inactive | – | – | –
N[C@H](Cc1c[nH]c2ccccc12)C(=O)O | – | inactive | inactive | inactive | inactive | inactive | inactive | – | – | –
CN(C)c1ccc(Cc2ccc(N(C)C)cc2)cc1 | – | 27.3 µM (active) | 48.8 µM (active) and 27.3 µM (active) | 61.4 µM (active) and 24.3 µM (active) | inactive | inactive | inactive | – | – | –
N#Cc1ccccc1 | – | inactive | inactive | inactive | inactive | inactive | inactive | – | – | –
Cc1ccc2ncccc2c1 | – | inactive | inactive | inactive | inactive | inactive | inactive | – | – | –
